Shown are actives, neighbours in structure and some others; about 1.1% of the full set was active somewhere.
RGS4 inh – Inhibitors of Regulator of G Protein Signaling (RGS) 4: qHTS. Potency, µM (series often up to 114 µM), without a hit: at the highest dose activity change, negative = inhibition, actives largely listed as inhibitors. AID 504845, 2011. Transcreener GDP fluorescence polarization, RGS4-accelerated GTP hydrolysis. Regulator of G-protein signaling 4 (Homo sapiens), P49798. 390,000 tested, 0.039% active; also: potency is read from the fitted curve at half-maximal effect; % is scaled to controls: 0 for no effect and ±100 for the full control effect; nearly all actives have a fitted effect of over 75% in size
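MLSMR compounds (23 nl, pin-transferred) preincubated 10 min at room temperature with a 500nM (2x) first reagent, then RGS4 at 900nM (2x) plus Transcreener GDP mix added; fluorescence polarization (620/688 nm) read before and after 90 min at 30 °C.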
PTHR1 agonist – qHTS for PTHR1 Agonists: Primary Screen; Parathyroid hormone/parathyroid hormone-related peptide receptor (Homo sapiens), Q03431; HEK293 GP2 PTHR1 cells, GloSensor cAMP luminescence, 1 h; Potency, µM (titrated, usually from 115 µM), for the others: top-dose activation, usual class: activators; 410,000 tested, 0.075% active; AID 743266, 2014; also: potency is read from the fitted curve at half-maximal effect; nearly all actives have a fitted effect of over 55% in size
Target sequence (Q03431 whole entry, looked up): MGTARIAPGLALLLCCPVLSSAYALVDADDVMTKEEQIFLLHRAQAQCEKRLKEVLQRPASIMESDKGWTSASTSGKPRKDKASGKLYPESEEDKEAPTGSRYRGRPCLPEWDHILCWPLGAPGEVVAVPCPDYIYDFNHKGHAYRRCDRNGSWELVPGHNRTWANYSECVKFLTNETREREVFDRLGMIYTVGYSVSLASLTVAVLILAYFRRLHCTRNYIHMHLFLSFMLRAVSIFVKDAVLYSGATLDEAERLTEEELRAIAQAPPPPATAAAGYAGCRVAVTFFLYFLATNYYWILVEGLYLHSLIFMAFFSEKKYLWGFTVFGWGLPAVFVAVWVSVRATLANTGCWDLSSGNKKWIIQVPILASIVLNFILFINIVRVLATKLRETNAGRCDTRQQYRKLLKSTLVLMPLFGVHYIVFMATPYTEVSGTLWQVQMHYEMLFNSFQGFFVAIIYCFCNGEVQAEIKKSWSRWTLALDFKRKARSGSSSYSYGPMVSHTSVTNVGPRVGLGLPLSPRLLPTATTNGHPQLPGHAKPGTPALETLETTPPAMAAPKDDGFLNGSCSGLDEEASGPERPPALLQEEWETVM
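HEK-293-derived GP2 cells expressing PTHR1 and a GloSensor cAMP reporter, 3,000/well, plated overnight, given luciferin plus IBMX (each 0.5 mM as added) for 1 h at 37 °C, then compound for 1 h at 37 °C. Luminescence was read after 15 min at room temperature.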
p53 reactivator – qHTS assay for re-activators of p53 using a Luc reporter; H1299 p53-A138V BP100-luciferase reporter, luminescence, 24 h; 320,000 tested, 0.063% active; Potency, µM (doses to about 92.2 µM), for the others: top-dose activity change, positive = activation, usual class: activators; also: potency is read from the fitted curve at half-maximal effect; % of control where 0% means no effect; nearly all actives have a fitted effect of over 45% in size
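p53-null H1299 cells stably carrying temperature-sensitive p53-A138V and a BP100-luciferase reporter were pinned with compounds (4-point, 1:5 series) and held 24 hrs at 37 deg C. Luminescence was read 10 min after detection reagent.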
LDHA inh – qHTS assay for inhibitors of human lactate dehydrogenase. activity change, % (values are at about 110 or 230 µM). AID 1347041, 2019. 480,000 tested, 0.15% active. L-lactate dehydrogenase A chain (Homo sapiens), P00338. purified LDHA, NADH/diaphorase-resazurin fluorescence; hits give low values; in the data active = activity change below about -30%; inconclusive = mostly about -25% to -30%;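 also: plate controls were DMSO wells for no effect and wells without enzyme for full effect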
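Human LDH5 (2 nM) was incubated with 0.06 mM NADH and 0.2 mM pyruvate for 5 min at room temperature in Tris pH 7.4. Remaining NADH was coupled through diaphorase/resazurin, and resorufin fluorescence was read at 0 and 20 min.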
BRCA1 expr act – qHTS Assay to Identify Small Molecule Activators of BRCA1 Expression; MCF7-BRCA1-FFLuc reporter, luminescence, 48 h; response scale: scaled: vehicle 0%, 10 µM genistein 100%; Potency, µM (titrated, usually from 46.1 µM), inactives show at the highest dose activation, hits mostly activators; 380,000 tested, 1.1% active; also: potency is read from the fitted curve at half-maximal effect; nearly all actives have a fitted effect of over 80% in size
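First, MCF7-BRCA1-FFLuc cells (2000/well) attach for 2 h; next, compounds are pin-added and incubated 48 h at 37 °C; finally, luciferase reagent is added and luminescence read after 15 min.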
* = called active by the depositor; i = inactive; ? = inconclusive; . = no result given; ! = not active in a repeat; [ ] = another dose, or the depositor's remark. Unless noted, calls follow the shape of the dose curve; as a rule, active = well fitted curve in the direction sought with a large enough effect; inconclusive = small, poorly fitted or top-dose-only effect, or another doubt; inactive = no such curve, though single readings can be large; an effect the other way counts as inactive or inconclusive.

SMILES	RGS4 inh	PTHR1 agonist	p53 reactivator	LDHA inh	BRCA1 expr act
O=c1[nH]cnc2cc(-c3ccccc3)sc12	-9.6%	-18.8%	?	-0.2	2.82µM*
Cc1ccc(Nc2nc(N)nc(CSc3nccn3C)n2)c(C)c1	-6.4%	-12.1%	26.4%	-2.7	7.08µM*
COc1cccc(NC(=O)c2ccc(NC(=O)C(C)C)cc2)c1	-45.0%	-18.9%	2.7%	-4.8	10µM*
CSCc1ccc(C(=O)Nc2ccc(C(N)=O)cc2)cc1	-8.0%[56.9 µM]	-19.0%	24.4%	-1.5	5.62µM*
CC#CCCCC(=O)Nc1ccc(C(=O)O)cc1	31.3%	?	0.6%	-1.8	0.3%
O=C(CSc1nc2ccccc2[nH]1)c1ccccc1F	-28.2%	-16.6%	?	-3.6	2µM*
CCCCc1c(CCC)c(=N)c2ccccc2n1C	-22.8%	-90.5%	6.7%	-37.3*	-86.0%
O=C1OC(c2ccccc2)=C/C1=C/N1CCCCC1	-41.3%	-15.1%[57.5 µM]	?	0.0	3.98µM*
Cc1ccc(SC(Sc2ccc(C)cc2)(C(=O)c2ccccc2)C(=O)c2ccccc2)cc1	.	.	.	5.7	.
CCN(C(=O)COc1ncnc2ccc(Br)cc12)c1ccccc1	.	.	.	3.9	.
Clc1ccc(CSc2nnc3ccccn23)c(Cl)c1	-12.4%	i	?	0.5	10µM*
Cc1ccc(-n2c(SCC(=O)Nc3ccc(Cl)cc3)nc3c(=O)[nH]cnc32)cc1	.	.	.	7.0	.
O=C(NC1CCCCCCC1)c1c(O)c2ccccc2[nH]c1=O	13.2%	-10.3%[57.5 µM]	?	-0.7	10µM*
Cc1ccccc1-c1cnc(C(O)c2ccccc2)[nH]1 (configuration not stated)	.	-8.2%	.	-5.4	4.47µM*
CC(=C/c1ccccc1)/C=C1/SC(N2CCOCC2)=NC1=O	-24.3%	-6.4%	?	-0.9	11.2µM*
C/C(NC(=O)c1ccccc1F)=C1\C(=O)C[C@@H]2[C@H]1C2(C)C	-10.0%	-25.1%	12.6µM*	-0.5	11.2µM*
COc1cc(/C=C(/C#N)c2nc3ccccc3o2)ccc1O	.	.	.	4.4	.
COC(=O)c1ccc(C[N+]2(C)CCCCC2)cc1	.	.	.	0.0	.
CC#CCCCC(=O)Nc1ccccc1C(=O)O	-21.7%	i	?	-2.3	11.2µM*
CCCOc1ccc(-c2nc(=S)[nH][nH]2)cc1	?	-11.0%[57.5 µM]	8.8%	-4.5	3.55µM*
O=C1ON=C(c2ccccc2)/C1=C/c1ccc(O)c(O)c1	?	-90.4%	3.1%	2.0	-31.7%
COc1ccc(/C(N)=N/OC(=O)c2ccco2)cc1	-1.6%	-45.0%	-8.4%	0.6	?
COc1ccccc1-n1[nH]c(C)c(Cc2ccccc2Cl)c1=O	.	.	.	-43.5*	.
CCN(CC)C(=O)C1CC(c2ccc(OC)cc2)=NO1 (configuration not stated)	2.1%	i	?	-3.3	10µM*
C=CCSC1=NNC(c2ccc(C(C)(C)C)cc2)=NN1	2.9%	-9.6%	9.5%	-6.8	7.08µM*
SMILES	RGS4 inh	PTHR1 agonist	p53 reactivator	LDHA inh	BRCA1 expr act
CN(C(=O)c1cc(COc2c(F)cccc2F)on1)C1CCOC1 (configuration not stated)	32.6%	i	5.5%	-8.2	73.7%
C[n+]1c(/C=C/c2ccc3c(c2)OCO3)ccc2ccccc21	4.3%	-61.4%	?	-32.6*	50.2%
Cc1ccc(OCc2cc(C(=O)N3CC4C[C@@H]5CC3C[C@H](C4)C5)no2)cc1C	7.1%	-23.4%	28.2µM*	-10.0	?
O=C(N/N=C/c1ccc2ccccc2c1)c1ccc(COc2ccc3c(c2)CCC3)o1	-32.7%	-12.1%[57.5 µM]	3.7%	-7.5	2µM*
CCC(=O)N/C(N)=N/c1nc(C)c2cc(OC)ccc2n1	-7.4%	-4.1%[57.5 µM]	37.1%	4.8	1.7%
COc1cccc(NC(=O)c2ccccc2)c1	2.6%	-2.9%	?	-4.5	8.91µM*
Cc1ccc(C(=O)NCCc2c[nH]c3ccccc23)s1	13.4%	-41.5%	?	1.1	3.16µM*
Cc1ccc(Nc2nc(CSc3nnc(-c4ccccc4C)n3C)cs2)cc1	11.4%	-21.4%	?	0.1	44.8%
COc1cc(OC)c(OC)cc1CN1CCCC(C(=O)N2CCCCCC2)C1 (configuration not stated)	.	.	.	6.3	.
COc1ccc(NC(=O)c2ccc(NC(=O)c3ccncc3)cc2)cc1	-1.4%	i	8.2%	-6.7	3.4%
N#C/C(=C\c1ccc(OCc2ccccc2)cc1)C(=O)Nc1ccc(C(=O)O)cc1	-29.0%	-9.9%	3.9%	-3.4	11.2µM*
COc1cc(Cl)ccc1OCc1cc(C(=O)N(C)C2CCOC2)no1 (configuration not stated)	-6.8%[56.9 µM]	i	21.8%	-1.4	12.6µM*
O=C(CC(SCCO)c1ccc2c(c1)OCO2)c1cccs1 (configuration not stated)	-11.6%	-14.6%[57.5 µM]	?	-0.8	10µM*
Cc1cc(C(=O)COC(=O)Cc2n[nH]c(=O)c3ccccc23)c(C)n1CC(F)(F)F	-20.7%	-12.2%	-6.1%	-5.2	-0.1%
COc1ccc(-c2cc(Nc3ccccc3Cl)nc(C)n2)cc1	.	.	.	14.8	.
CN(CC(=O)N(C)C1CCS(=O)(=O)C1)c1ccc2ccccc2c1 (configuration not stated)	.	.	.	8.1	.
CCN(Cc1ccc(C(N)=O)cc1)Cc1cccs1	.	.	.	-2.0	.
C=C(C)C1Cc2cc3ccc(=O)oc3cc2O1 (configuration not stated)	22.4%	i	?	-0.6	10µM*
CN(C)N1C(=O)CC(c2cccc(Cl)c2Cl)C2=C1CC(C)(C)CC2=O (configuration not stated)	.	.	.	-11.6	.
NNC(=O)c1cc2cc3ccccc3nc2s1	-12.9%[56.9 µM]	i	0.9%	-34.2*	-15.5%
N#Cc1c(-c2ccccc2)cc(-c2cccs2)nc1SCCS(=O)Cc1ccccc1 (configuration not stated)	.	.	.	2.7	.
CCc1ccc(CNC(=O)CN2C(=O)c3cccnc3Oc3ccc(Cl)cc32)cc1	1.5%	-1.5%	.	-32.5*	.
CS(=O)(=O)NNC(=O)c1cc2cc3ccccc3nc2s1	-4.0%	-21.8%	-1.4%	10.2	24.4%
COc1ccc(NC(=O)C2Cc3cccc(OC)c3O/C2=N\O)cc1 (configuration not stated)	-1.6%	i	-5.8%	-4.3	-27.3%
CC(=O)COc1ccc(-c2csnn2)cc1	-16.2%	-15.6%	3.4%	-5.7	81.5%
N#Cc1ccc(COc2ccc(-n3cnnn3)cc2)c(F)c1	.	.	.	8.2	.
COCCCN1C(=O)c2[nH]nc(-c3ccccc3O)c2C1c1ccc(OCc2ccccc2)cc1 (configuration not stated)	-12.6%	-89.6%	.	3.3	.
O=C(NCc1ccco1)c1cc2c(s1)CCCCC2	-19.2%	-23.3%	20.6%	-1.2	11.2µM*
COC(=O)c1cccc(S(=O)(=O)Oc2ccc3ccc(=O)oc3c2)c1	.	.	.	4.0	.
Clc1cccc(CN2CCN(Cc3ccco3)CC2)c1	5.8%	i	4.8%	-21.0	3.3%

Screens (PubChem)
